ChEMBL document CHEMBL3988442, “University of Dundee, Small-Polar-MMV Screening Library” (2021)
For some assays here: Measured potencies and affinities stand elsewhere.

Columns and labels:
Design in all cases: scale not given: direction of the effect not stated beside the values
[1] = molecular target: Protein translocase subunit SecA (Escherichia coli (strain K12)) (UniProt P10408); test: Assay to Identify E. coli SecA ATPase Inhibitors; type: functional; settings: 30 µM
[2] = molecular target: T1, Ubiquitin-activating enzyme e1, putative (Leishmania donovani (strain BPK282A1)) (UniProt E9BSI1); test: Leishmania donovani Ubiquitin Activating Enzyme (LdE1); type: functional; settings: 30 µM
T1 sequence (whole entry): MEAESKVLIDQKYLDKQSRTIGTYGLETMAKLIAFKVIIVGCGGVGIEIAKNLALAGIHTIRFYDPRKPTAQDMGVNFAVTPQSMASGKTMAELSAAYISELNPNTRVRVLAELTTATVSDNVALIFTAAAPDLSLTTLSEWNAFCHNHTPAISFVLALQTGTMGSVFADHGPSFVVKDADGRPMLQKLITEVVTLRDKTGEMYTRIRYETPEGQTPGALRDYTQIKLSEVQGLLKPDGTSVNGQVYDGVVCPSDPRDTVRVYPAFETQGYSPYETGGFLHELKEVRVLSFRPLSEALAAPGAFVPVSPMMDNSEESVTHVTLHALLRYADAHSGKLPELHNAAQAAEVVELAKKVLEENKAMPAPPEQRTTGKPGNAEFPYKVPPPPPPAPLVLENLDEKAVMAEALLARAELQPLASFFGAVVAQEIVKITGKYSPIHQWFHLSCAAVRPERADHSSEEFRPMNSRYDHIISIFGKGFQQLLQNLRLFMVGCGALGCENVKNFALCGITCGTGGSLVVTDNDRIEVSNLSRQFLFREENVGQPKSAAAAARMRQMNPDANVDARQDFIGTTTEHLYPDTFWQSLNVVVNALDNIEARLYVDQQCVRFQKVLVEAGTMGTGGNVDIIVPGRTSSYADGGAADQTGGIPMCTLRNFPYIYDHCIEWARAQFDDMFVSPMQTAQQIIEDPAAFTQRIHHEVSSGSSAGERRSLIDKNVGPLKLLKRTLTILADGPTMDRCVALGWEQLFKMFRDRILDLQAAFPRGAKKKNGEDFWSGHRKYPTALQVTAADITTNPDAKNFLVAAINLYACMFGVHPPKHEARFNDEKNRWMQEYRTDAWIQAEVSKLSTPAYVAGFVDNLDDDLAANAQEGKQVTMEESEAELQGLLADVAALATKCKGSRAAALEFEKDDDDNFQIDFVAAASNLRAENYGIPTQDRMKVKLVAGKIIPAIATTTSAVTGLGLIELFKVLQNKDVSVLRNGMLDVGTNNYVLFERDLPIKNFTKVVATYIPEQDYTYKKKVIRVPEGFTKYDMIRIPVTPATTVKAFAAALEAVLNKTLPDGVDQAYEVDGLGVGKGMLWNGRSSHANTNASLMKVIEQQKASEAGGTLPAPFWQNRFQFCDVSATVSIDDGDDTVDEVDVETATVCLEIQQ

[3] = molecular target: AMP-activated protein kinase, AMPK (Homo sapiens) (UniProt P54646+O43741+P54619+Q9UGJ0+Q9Y478+Q13131+Q9UGI9); test: AMP-dependent Kinase enzyme assay. An in vitro enzyme assay that detects ADP turnover that is directly proportional to AMPK activity. This uses naive AMPK that is activated during the assay with MK-8722; type: functional; settings: 30 µM
[4] = molecular target: Sialic acid-binding Ig-like lectin 9 (Homo sapiens) (UniProt Q9Y336); test: Hs-Siglec9 ALPHAscreen SOP 20170721; settings: 10 µM
Sequence of Sialic acid-binding Ig-like lectin 9 (Homo sapiens) (Q9Y336 whole entry): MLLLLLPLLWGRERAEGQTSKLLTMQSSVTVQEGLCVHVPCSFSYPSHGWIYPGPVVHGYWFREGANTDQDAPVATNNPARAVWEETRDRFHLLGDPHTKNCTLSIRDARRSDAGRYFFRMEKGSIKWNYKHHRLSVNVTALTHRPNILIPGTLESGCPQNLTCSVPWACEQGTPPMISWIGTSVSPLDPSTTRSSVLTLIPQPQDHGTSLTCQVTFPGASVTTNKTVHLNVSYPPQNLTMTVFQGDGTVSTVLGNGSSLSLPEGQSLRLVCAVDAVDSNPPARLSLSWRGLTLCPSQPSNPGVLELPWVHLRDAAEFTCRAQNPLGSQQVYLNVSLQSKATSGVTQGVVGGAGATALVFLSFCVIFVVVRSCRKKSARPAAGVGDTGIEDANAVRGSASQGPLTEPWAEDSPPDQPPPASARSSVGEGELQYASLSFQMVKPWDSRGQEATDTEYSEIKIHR

Trypanosoma cruzi = test: Trypanosoma cruzi phosphomannomutase and mannose-1-phosphate guanylyltransferase assay; type: functional; settings: 10 µM
[5] = molecular target: T2, Arginase-2, mitochondrial (Homo sapiens) (UniProt P78540); test: in vitro enzyme assay to detect the production of urea directly proportional to the activity of Arginase II; type: functional; settings: 33.3 µM; also: in the data most compounds retested in dose-response had high values
T2 sequence (whole entry): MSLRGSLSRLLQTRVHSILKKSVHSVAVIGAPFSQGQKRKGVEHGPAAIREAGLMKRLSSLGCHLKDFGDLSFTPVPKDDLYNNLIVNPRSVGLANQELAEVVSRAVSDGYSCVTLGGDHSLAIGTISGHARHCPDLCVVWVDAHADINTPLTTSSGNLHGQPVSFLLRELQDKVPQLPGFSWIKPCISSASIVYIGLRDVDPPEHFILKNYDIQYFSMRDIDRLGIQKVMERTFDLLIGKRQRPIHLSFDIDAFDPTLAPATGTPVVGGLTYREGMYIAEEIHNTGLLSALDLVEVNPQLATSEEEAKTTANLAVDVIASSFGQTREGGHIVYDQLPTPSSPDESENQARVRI

[6] = molecular target: T3, Proteasome subunit beta (Trypanosoma cruzi) (UniProt O96673); test: Trypanosoma cruzi proteasome chymotrypsin-like activity (TcProtChymo) assay.; also: in the data most compounds retested in dose-response had high values; type: functional; settings: 9.37 µM
T3 sequence (whole entry): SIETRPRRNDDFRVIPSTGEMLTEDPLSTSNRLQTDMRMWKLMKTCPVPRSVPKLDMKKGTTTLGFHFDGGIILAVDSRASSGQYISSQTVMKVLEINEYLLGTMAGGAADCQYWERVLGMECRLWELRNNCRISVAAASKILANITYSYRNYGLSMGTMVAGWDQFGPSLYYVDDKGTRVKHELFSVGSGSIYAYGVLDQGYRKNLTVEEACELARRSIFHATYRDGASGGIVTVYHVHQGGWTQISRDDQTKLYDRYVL

Homo sapiens = species: Homo sapiens; test: To identify inhibition of the IFN signalling (Jak-Stat) pathway via expression of an eGFP reporter gene under the control of an IFN-stimulated response element (ISRE) containing MxA promoter.; type: functional; settings: 30 µM
[7] = molecular target: T4, Tyrosyl-tRNA synthetase, putative (Trypanosoma cruzi (strain CL Brener)) (UniProt Q4DSP6); test: Trypanosoma cruzi tyrosyl tRNA synthetase (TcYRS) _High Tyrosine SOP; type: functional; settings: 30 µM; also: in the data most compounds retested in dose-response had high values
T4 sequence (whole entry): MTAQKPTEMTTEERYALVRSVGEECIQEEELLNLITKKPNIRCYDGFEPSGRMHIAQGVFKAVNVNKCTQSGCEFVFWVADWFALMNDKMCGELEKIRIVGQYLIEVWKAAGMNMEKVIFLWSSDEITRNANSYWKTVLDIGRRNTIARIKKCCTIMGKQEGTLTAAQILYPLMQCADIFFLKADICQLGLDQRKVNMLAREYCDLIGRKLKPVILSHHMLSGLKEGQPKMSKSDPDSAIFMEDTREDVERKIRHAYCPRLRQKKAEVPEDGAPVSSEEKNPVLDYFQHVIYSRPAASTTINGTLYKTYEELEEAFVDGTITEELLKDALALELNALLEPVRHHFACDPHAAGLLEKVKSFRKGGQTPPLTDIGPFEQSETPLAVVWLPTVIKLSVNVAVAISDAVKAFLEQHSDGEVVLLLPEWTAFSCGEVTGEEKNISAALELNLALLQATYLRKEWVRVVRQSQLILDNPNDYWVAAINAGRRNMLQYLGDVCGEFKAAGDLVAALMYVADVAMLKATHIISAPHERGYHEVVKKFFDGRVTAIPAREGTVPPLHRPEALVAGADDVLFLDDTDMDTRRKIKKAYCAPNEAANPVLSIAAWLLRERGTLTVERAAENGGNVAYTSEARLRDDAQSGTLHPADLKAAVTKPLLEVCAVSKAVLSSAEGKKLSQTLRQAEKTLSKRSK

[8] = molecular target: T4, Tyrosyl-tRNA synthetase, putative (Trypanosoma cruzi (strain CL Brener)); test: Trypanosoma cruzi tyrosyl tRNA synthetase (TcYRS) SOP; type: functional; settings: 30 µM
[9] = molecular target: Chromo domain-containing protein 1 (Saccharomyces cerevisiae (strain ATCC 204508 / S288c) (Baker's yeast)) (UniProt P32657); test: ScCHD-1 Enzyme Inhibition Assay; type: functional; settings: 30 µM; also: in the data most compounds retested in dose-response had high values
Sequence of Chromo domain-containing protein 1 (Saccharomyces cerevisiae (strain ATCC 204508 / S288c) (Baker's yeast)) (P32657 whole entry, the tested form may be a part): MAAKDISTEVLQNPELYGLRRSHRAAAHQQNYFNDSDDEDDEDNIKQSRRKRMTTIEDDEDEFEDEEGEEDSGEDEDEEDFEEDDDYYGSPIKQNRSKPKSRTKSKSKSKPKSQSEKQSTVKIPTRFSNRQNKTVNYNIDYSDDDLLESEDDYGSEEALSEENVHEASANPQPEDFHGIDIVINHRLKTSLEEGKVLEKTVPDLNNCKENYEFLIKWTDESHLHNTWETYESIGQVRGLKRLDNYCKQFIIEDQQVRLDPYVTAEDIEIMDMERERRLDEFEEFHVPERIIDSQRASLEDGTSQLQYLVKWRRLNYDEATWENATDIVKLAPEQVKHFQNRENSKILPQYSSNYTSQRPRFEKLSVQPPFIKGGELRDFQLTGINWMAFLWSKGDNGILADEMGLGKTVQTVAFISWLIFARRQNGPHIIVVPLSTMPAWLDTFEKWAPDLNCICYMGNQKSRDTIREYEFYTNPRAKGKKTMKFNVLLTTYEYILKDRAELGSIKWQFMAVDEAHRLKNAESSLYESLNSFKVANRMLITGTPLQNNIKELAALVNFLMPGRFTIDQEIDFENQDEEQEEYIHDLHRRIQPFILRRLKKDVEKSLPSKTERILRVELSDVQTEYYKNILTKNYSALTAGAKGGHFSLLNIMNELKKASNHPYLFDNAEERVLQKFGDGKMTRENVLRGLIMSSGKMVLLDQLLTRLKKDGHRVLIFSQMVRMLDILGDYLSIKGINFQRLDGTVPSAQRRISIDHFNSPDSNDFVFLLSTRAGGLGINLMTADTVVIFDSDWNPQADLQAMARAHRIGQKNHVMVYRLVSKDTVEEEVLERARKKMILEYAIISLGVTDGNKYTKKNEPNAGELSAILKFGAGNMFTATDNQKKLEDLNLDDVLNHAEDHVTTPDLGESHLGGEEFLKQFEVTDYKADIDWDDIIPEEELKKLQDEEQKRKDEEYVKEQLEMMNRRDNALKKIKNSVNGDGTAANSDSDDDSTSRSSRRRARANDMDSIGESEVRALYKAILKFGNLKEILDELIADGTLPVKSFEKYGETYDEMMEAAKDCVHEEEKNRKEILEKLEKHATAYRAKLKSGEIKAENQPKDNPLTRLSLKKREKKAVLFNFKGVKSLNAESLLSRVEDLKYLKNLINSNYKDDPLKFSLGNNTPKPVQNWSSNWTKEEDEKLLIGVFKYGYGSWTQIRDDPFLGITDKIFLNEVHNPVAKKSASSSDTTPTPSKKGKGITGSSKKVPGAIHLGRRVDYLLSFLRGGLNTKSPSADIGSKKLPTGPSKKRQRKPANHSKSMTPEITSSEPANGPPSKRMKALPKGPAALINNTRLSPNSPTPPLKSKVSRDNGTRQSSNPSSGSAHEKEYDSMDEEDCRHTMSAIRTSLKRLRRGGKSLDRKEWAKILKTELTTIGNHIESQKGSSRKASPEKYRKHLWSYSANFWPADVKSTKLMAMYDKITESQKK

Sequence of Protein translocase subunit SecA (Escherichia coli (strain K12)) (P10408 whole entry): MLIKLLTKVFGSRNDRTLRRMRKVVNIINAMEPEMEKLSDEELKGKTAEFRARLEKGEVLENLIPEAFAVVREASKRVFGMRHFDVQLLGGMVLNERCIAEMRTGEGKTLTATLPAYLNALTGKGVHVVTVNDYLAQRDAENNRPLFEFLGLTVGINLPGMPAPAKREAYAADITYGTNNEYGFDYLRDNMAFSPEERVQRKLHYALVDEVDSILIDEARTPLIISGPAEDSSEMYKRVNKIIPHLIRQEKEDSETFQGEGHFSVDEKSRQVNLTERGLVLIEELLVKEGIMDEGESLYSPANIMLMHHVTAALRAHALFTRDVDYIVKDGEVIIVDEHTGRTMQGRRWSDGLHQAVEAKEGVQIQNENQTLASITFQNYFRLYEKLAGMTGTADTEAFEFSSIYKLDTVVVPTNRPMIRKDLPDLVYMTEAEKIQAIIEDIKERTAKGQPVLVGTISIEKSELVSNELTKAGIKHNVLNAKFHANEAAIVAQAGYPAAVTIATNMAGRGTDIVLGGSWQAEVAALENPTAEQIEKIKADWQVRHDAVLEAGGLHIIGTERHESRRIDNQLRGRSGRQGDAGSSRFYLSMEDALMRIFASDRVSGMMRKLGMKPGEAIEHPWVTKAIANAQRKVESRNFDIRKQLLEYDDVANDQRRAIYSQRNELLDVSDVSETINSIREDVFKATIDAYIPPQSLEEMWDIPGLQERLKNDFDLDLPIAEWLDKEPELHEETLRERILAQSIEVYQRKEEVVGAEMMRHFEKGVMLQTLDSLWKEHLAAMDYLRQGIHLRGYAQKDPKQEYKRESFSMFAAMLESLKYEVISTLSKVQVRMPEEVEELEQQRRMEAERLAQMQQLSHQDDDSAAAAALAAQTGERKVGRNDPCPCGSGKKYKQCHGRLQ

Row | SMILES | Percent Effect [1] [%] | Percent Effect [2] [%] | Percent Effect [3] [%] | Percent Effect [4] [%] | Percent Effect (Trypanosoma cruzi) [%] | Percent Effect [5] [%] | Percent Effect [6] [%] | Percent Effect (Homo sapiens) [%] | Percent Effect [7] [%] | Percent Effect [8] [%] | Percent Effect [9] [%]
1 | O=C1CC(c2cccnc2)C2(CCN(S(=O)(=O)C3CC3)CC2)N1 (stereo not given) | -5.32 | 8.11 | 1.06 | -2.02 | 3.42 | -4.78 | 15.3 | -9.26 | 4.32 | 12.8 | 2.44
2 | Cc1oncc1C(=O)N1CCC2(CCN(Cc3ccccn3)C2=O)C1 (stereo not given) | -5.3 | -2.74 | -0.544 | 4.81 | -2.78 | -3.19 | 8.82 | 15.6 | 2.08 | 1.24 | -0.071
3 | CC(=O)c1ccc(OCC(=O)NC(C)CCc2ccco2)cc1 (stereo not given) | -0.558 | 5.41 | 7.91 | -3.5 | -7.34 | 1.91 | 19.8 | 6.38 | 3.7 | 2.44 | -1.85
4 | Cc1cc(C)c(CNC(=O)N2CCCC2C(N)=O)c(=O)[nH]1 (stereo not given) | -3.77 | 6.33 | 7.27 | 3.83 | -1.95 | 1.5 | 23.5 | 11.6 | 5.21 | 12.7 | -14.7
5 | CC(C)Nc1ncnc2c1CCN(C(=O)c1ccncc1F)CC2 | -4.14 | 8.11 | 0.552 | -7.16 | -6.35 | -2.87 | 17.2 | 4.19 | 3.24 | 10.3 | -3.13
6 | Cc1csc(NC(=O)CN2CCC(c3ccnn3CCO)CC2)n1 | -4.67 | 25.3 | -7.88 | -3.79 | 4.06 | 0 | 9.42 | 47.6 | 8.37 | 26.6 | -7.33
7 | CCc1nc(CN(C)CC(c2cccs2)N2CCOCC2)no1 (stereo not given) | -2.58 | 27 | -3.84 | -3.75 | 1.76 | -2.4 | 10.6 | 13.9 | 6.93 | 23.2 | -7.57
8 | CC(C)c1ncc2c(n1)CN(Cc1nc(-c3cccs3)no1)CC2 | -1.45 | -10.8 | -21.1 | -6.68 | -3.99 | 2.4 | 2.33 | 19.6 | 13.9 | 13.4 | 8.9
9 | CCc1ncnc2c1CCN(C(=O)Cc1ccccn1)CC2 | -1.33 | 4 | -1.05 | 1.52 | -0.786 | -9.33 | 11.8 | 12.9 | 1.06 | -5.13 | -2.69
10 | CC(C)C(Sc1nnc(C2CC2)n1C1CC1)C(=O)NCc1cccnc1 (stereo not given) | 1.83 | -2.6 | -2.77 | 5.12 | 5.24 | -1.42 | 3.21 | -24.2 | 5.83 | 12.2 | -8.74
